# Measurements: PubChem BioAssay AID1645838 (ICCB-Longwood Screening Facility, Harvard Medical School, 2021)
# Several values for one entry are separate records, joined by “and”; a condition that tells them apart may be missing. Equal entries are not always repeated. About 100 (5%) of roughly 2,000 compounds were called active. Cut-off read from the data, not from the text of the source: active = z-score above about 2; inactive = the rest. Only a selection was taken, and actives are over-represented in it overall.
# Experiment: supercomplex reporter luminescence per Hoechst cell count – Hoechst nuclei count (AID 1645838);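 note: control cybrid cells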;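 for z-score: higher means more mitochondrial supercomplex formation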
# Settings: Cells, luminescence/Hoechst cell count ratio; for z-score: stronger effect = higher value; for cell count: measured here: cell number, Hoechst nuclei count
# [1] = library stock concentration (final well concentration not given) 80 uM
# [2] = library stock concentration (final well concentration not given) 400 uM
# [3] = library stock concentration (final well concentration not given) 2 mM
# [4] = library stock concentration (final well concentration not given) 10 mM
# [5] = library stock concentration (final well concentration not given) 46 uM
# [6] = library stock concentration (final well concentration not given) 278 uM
# [7] = library stock concentration (final well concentration not given) 1.67 mM
structure (smiles),measurement,setting,value
CCCCC/C=C\C/C=C\C/C=C\C/C=C\CCCC(=O)NC(CO)CO,z-score,,4 (active)
same,cell count,,4470
CCCCC/C=C\C/C=C\C/C=C\C/C=C\CCCC(=O)N[C@@H](C)CO,z-score,,0.0527 (inactive)
same,cell count,,5800
CCCCC/C=C\C/C=C\C/C=C\C/C=C\CCCC(=O)N[C@H](C)CO,z-score,,-0.466 (inactive)
same,cell count,,6100
CNCCCCCCN(C)N(O)N=O,z-score,,0.0102 (inactive)
same,cell count,,6050
CCCCCCC(=O)O[C@H]1CC[C@H]2[C@@H]3C=CC4=CC(=O)CC[C@]4(C)[C@H]3CC[C@]12C,z-score,,-0.283 (inactive)
same,cell count,,5360
COC1C(OC(=O)NC(=O)CCl)CC[C@]2(CO2)[C@@H]1[C@@]1(C)OC1CC=C(C)C (stereo not given in full),z-score,[1],-0.0262 (inactive)
same,z-score,[2],0.199 (inactive)
same,z-score,[3],1.06 (inactive)
same,z-score,[4],2.72 (active)
same,cell count,[1],3980
same,cell count,[2],3760
same,cell count,[3],3110
same,cell count,[4],1800
c1cc2cc(N3CCNCC3)ccc2cn1,z-score,,0.406 (inactive)
same,cell count,,4610
CCCCC/C=C\C/C=C\C/C=C\C/C=C\CCCC(=O)NCCc1ccc(O)c(O)c1,z-score,,0.0355 (inactive)
same,cell count,,5380
CS(=O)CCCCN=C=S (stereo not given),outcome,library stock 10 mM,inactive; censored for cell count
same,z-score,[1],-0.41 (inactive)
same,z-score,[2],-0.338 (inactive)
same,z-score,[3],0.15 (inactive)
same,cell count,[1],6580
same,cell count,[2],6460
same,cell count,[3],5610
CCCCCCCC/C=C\CCCCCCCC(=O)N[C@H](C)CO,z-score,,0.127 (inactive)
same,cell count,,5170
CCCCCCC(=O)CCCCCC/C=C/C[C@@H](O)[C@H](O)[C@@](N)(CO)C(=O)O,z-score,,5.47 (active)
same,cell count,,4740
CCCCC/C=C\C/C=C\CCCCCCCC(=O)NCCO,outcome,,inactive; censored for cell count
CCCCC/C=C\C/C=C\C/C=C\C/C=C\CCCC(=O)Nc1ccc([N+](=O)[O-])cc1,z-score,,-0.128 (inactive)
same,cell count,,5210
CCCCC/C=C\C/C=C\C/C=C\C/C=C\CCCC(=O)NCCc1c[nH]c2ccc(O)cc12,z-score,,1.36 (inactive)
same,cell count,,5300
O=NN(O)N1CCC[C@H]1C(=O)O,z-score,,-0.00248 (inactive)
same,cell count,,5130
CN=C(NS(=O)(=O)c1ccc(Cl)cc1)N1C[C@@H](c2ccccc2)C(c2ccc(Cl)cc2)=N1,z-score,,-0.26 (inactive)
same,cell count,,5290
Cc1sc2c(c1C)C(c1ccc(Cl)cc1)=NC(CC(=O)OC(C)(C)C)c1nnc(C)n1-2 (stereo not given),z-score,[1],1.22 (inactive)
same,z-score,[2],2.15 (active)
same,z-score,[3],4.36 (active)
same,z-score,[4],5.69 (active)
same,cell count,[1],5120
same,cell count,[2],4600
same,cell count,[3],3540
same,cell count,[4],2860
Cc1sc2c(c1C)C(c1ccc(Cl)cc1)=NC(CC(N)=O)c1nnc(C)n1-2 (stereo not given),z-score,[5],0.632 (inactive)
same,z-score,[6],2.69 (active)
same,z-score,[7],7.71 (active)
same,z-score,[4],10.6 (active)
same,cell count,[5],5970
same,cell count,[6],4460
same,cell count,[7],2880
same,cell count,[4],2360
Cc1sc2c(c1C)C(c1ccc(Cl)cc1)=NC(CC(=O)Nc1ccc(O)cc1)c1nnc(C)n1-2 (stereo not given),z-score,[1],1.4 (inactive)
same,z-score,[2],3.81 (active)
same,z-score,[3],7.81 (active)
same,z-score,[4],8.99 (active)
same,cell count,[1],5230
same,cell count,[2],4010
same,cell count,[3],2830
same,cell count,[4],2330
C[N@@+]1(CC2CC2)CC[C@]23c4c5ccc(O)c4OC2C(=O)CC[C@@]3(O)C1C5 (stereo not given in full),z-score,[1],0.853 (inactive)
same,z-score,[2],0.439 (inactive)
same,z-score,[3],1.12 (inactive)
same,z-score,[4],0.0218 (inactive)
same,cell count,[1],4560
same,cell count,[2],4560
same,cell count,[3],3990
same,cell count,[4],4440
CN=C(NS(=O)(=O)c1ccc(Cl)cc1)N1CC(c2ccccc2)C(c2ccc(Cl)cc2)=N1 (stereo not given),z-score,,0.263 (inactive)
same,cell count,,4560
CCCC(=O)N[C@H]1CCOC1=O,z-score,,-0.00429 (inactive)
same,cell count,,5280
O=C1C(=O)c2cccc3cccc1c23,outcome,library stock 10 mM,inactive; censored for cell count
same,z-score,[1],-0.293 (inactive)
same,z-score,[2],-0.13 (inactive)
same,z-score,[3],0.0237 (inactive)
same,cell count,[1],5390
same,cell count,[2],5120
same,cell count,[3],4940
CCCCC/C=C\C/C=C\C/C=C\C/C=C\CCCC(=O)OCCN,z-score,,-1.23 (inactive)
same,cell count,,5760
COc1nc(C)nc(NC(=O)NS(=O)(=O)c2ccccc2Cl)n1,z-score,[5],0.223 (inactive)
same,z-score,[6],0.421 (inactive)
same,z-score,[7],0.438 (inactive)
same,z-score,[4],0.591 (inactive)
same,cell count,[5],6660
same,cell count,[6],6640
same,cell count,[7],6690
same,cell count,[4],6980
NC(=NCCCC(N)C(=O)O)N[N+](=O)[O-] (stereo not given),z-score,[5],-0.276 (inactive)
same,z-score,[6],-0.202 (inactive)
same,z-score,[7],-0.093 (inactive)
same,z-score,[4],-0.00821 (inactive)
same,cell count,[5],5020
same,cell count,[6],4960
same,cell count,[7],5010
same,cell count,[4],4490
O=C(NC(COc1ccc2[nH]c(=O)[nH]c2c1)c1ccccc1)c1cccn(Cc2ccc(F)c(F)c2)c1=O (stereo not given),z-score,[1],-0.974 (inactive) and -0.18 (inactive)
same,z-score,[2],-0.76 (inactive) and -0.318 (inactive)
same,z-score,[3],-0.629 (inactive) and -0.22 (inactive)
same,z-score,[4],-0.746 (inactive) and -0.664 (inactive)
same,cell count,[1],5360 and 6280
same,cell count,[2],4530 and 6370
same,cell count,[3],5030 and 6190
same,cell count,[4],4470 and 5840
CCCN(CCCN)N(O)N=O,z-score,,0.0434 (inactive)
same,cell count,,5220
COc1ccc2cc(C(C#N)OC(=O)OCC3OC3c3ccccc3)ccc2c1 (stereo not given),z-score,,-0.334 (inactive)
same,cell count,,4870
CCCCCCCCCCCCCCCCOC[C@@H](O)COP(=O)([O-])OCC[N+](C)(C)C,z-score,,-1.65 (inactive)
same,cell count,,5770
CCCC[C@@H](C)C(OC(=O)C[C@@H](CC(=O)O)C(=O)O)C(C[C@@H](C)C[C@H](O)CCCC[C@@H](O)C[C@H](O)[C@H](C)N)OC(=O)C[C@@H](CC(=O)O)C(=O)O (stereo not given in full),z-score,,-0.0113 (inactive)
same,cell count,,5860
NCCc1c(Cl)cccc1Cl,z-score,[1],0.124 (inactive)
same,z-score,[2],0.256 (inactive)
same,z-score,[3],0.163 (inactive)
same,z-score,[4],-0.533 (inactive)
same,cell count,[1],5290
same,cell count,[2],5420
same,cell count,[3],5540
same,cell count,[4],5250
CCCCCCCCCCCCCCCC(=O)OC[C@H](COP(=O)([O-])OCC[N+](C)(C)C)OC(=O)CCCC=O,z-score,,0.248 (inactive)
same,cell count,,4750
Cc1nc(-c2ccc(-c3ccc(C(=O)N4CCc5cc6c(cc54)C4(CCN(C)CC4)CO6)cc3)c(C)c2)no1,z-score,[1],-0.255 (inactive)
same,z-score,[2],0.0819 (inactive)
same,z-score,[3],-0.0801 (inactive)
same,z-score,[4],3.86 (active)
same,cell count,[1],5300
same,cell count,[2],5160
same,cell count,[3],5100
same,cell count,[4],1770
CC1CNCCc2ccc(Cl)cc21 (stereo not given),z-score,[1],-0.315 (inactive)
same,z-score,[2],-0.24 (inactive)
same,z-score,[3],-0.135 (inactive)
same,z-score,[4],-0.0867 (inactive)
same,cell count,[1],6030
same,cell count,[2],5570
same,cell count,[3],5830
same,cell count,[4],5720
